Laboratory results taken from PubChem BioAssay (NCI).
This is part of a sample that, as a whole, favours compounds with a hit. Of some 83,000 tested, about 20% had one in any assay.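 How to read the values: 0–100, growth inhibition (40 = 60% inhibited); 0, no net growth; -100 to 0, cell death (-40 = 40% of starting cells died; -100 = all dead).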 Active and inactive are the calls of the source. How the source made its calls: active means growth percent below 10; inactive means the rest.

tested on: M14 melanoma; assay: NCI-60 one-dose screen, 48 h (100 = growth as untreated, 0 = no growth, -100 = all killed); details: 10 µM unless noted

Structure (SMILES) | growth
O=C(CCl)c1ccc([N+](=O)[O-])o1 | -11.5% (active)
CCCCCSC1C2C(=O)C(Br)=CC13CCNc1c(O)c4c5c(c13)=[N+]2CCC=5C=N4 (stereo not drawn) | -92.6% (active)
COc1ccc(C/C(C)=C(\c2ccc(OCCN3CCOCC3)cc2)c2ccc(OC(=O)Cc3ccccc3)cc2)cc1 | -66.9% (active)
Cn1cc(-c2csc(-c3cn(CCCCN4CCCCC4)c4ccc(F)cc34)n2)c2cccnc21 | -78.7% (active)
COc1ccc2c(c1)c(-c1nc(-c3cn(C)c4ncccc34)cs1)cn2CCCCN1CCCCC1 | -79.1% (active)
C[n+]1c(/C=C/c2ccc(N(CCCl)CCCl)cc2)sc2ccccc21 | 64.7% (inactive)
C=CC[Se]C(=O)c1ccccc1OC(C)=O | -6.78% (active)
CC(=O)OC1CCC2C3CCC4=C/C(=N/OC(=O)c5ccc(N(CCCl)CCCl)cc5)CCC4(C)C3CC(C)C12 (stereo not drawn) | 89.6% (inactive)
CCCCCCCC[n+]1ccc2ccccc2c1 | 42.6% (inactive)
Cn1cccc1C1CC(=O)N(CCC[Se]C#N)C1=O (stereo not drawn) | 4.09% (active)
C[Se]C(=O)c1ccccc1OC(C)=O | 20.8% (inactive)
O=C1Nc2ccccc2C2c3cccn3-c3ccccc3CN12 (stereo not drawn) | 20.2% (inactive)
CCOC(=O)[C@@H](C)C[C@H](Cc1ccccc1)NC(=O)c1csc([C@@H](C[C@H](C(C)C)N(C)C(=O)[C@H](CCC(C)C)NC(=O)[C@H]2CCCCN2C)OC(C)=O)n1 | -7.2% (active)
COC(=O)[C@H](C[C@H](Cc1ccccc1)NC(=O)c1csc([C@@H](C[C@H](C(C)C)N(C)C(=O)[C@@H](NC(=O)[C@H]2CCCCN2C)C(C)C)OC(C)=O)n1)NC(=O)OCc1ccccc1 | -48.4% [8.5 µM] (active)
CC1(C)N=C(N)N=C(N)N1c1ccc(OCCCNC(=O)Nc2ccc(S(=O)(=O)F)cc2)c(Cl)c1 | 35.3% (inactive)
O=C(CN1CCN(C(=O)c2ccco2)CC1)Nc1ccc(Cl)cc1C(=O)c1ccccc1Cl | 90.4% (inactive)
Cc1cc(N(CCCl)CCCl)ccc1C=Nc1ccccc1-c1ccccc1 | 75.8% (inactive)

Structure (SMILES) | growth
Cn1cc(-c2csc(-c3cn(CCN4CCOCC4)c4ccccc34)n2)c2cccnc21 | 39% (inactive)
CCOC(=O)[C@@H](C)C[C@H](Cc1ccccc1)NC(=O)c1csc([C@@H](C[C@H](C(C)C)N(C)C(=O)[C@H](CC)NC(=O)[C@H]2CCCCN2C)OC(C)=O)n1 | -25.7% (active)
ClC1=C(Cl)C(Cl)(C2(Cl)C(Cl)=C(Cl)C(Cl)=C2Cl)C(Cl)=C1Cl | -57.6% (active)
O=C([O][Hg][CH2]C1OCCOC1[CH2][Hg][O]C(=O)c1ccccc1)c1ccccc1 (stereo not drawn) | 73.3% (inactive)
COc1ccc([As]=[As]c2ccc(OC)c(NCS(=O)(=O)O)c2)cc1NCS(=O)(=O)O (stereo not drawn) | 19.2% (inactive)
[Cl][Hg][n]1c(-c2ccco2)nc2ccccc21 | 86.1% (inactive)
CCC[CH2][Sn]([CH2]CCC)([CH2]CCC)[O]c1ccc(Cl)cc1Cl | -83.9% (active)
NC(CCl)CCl | 94.6% (inactive)
CN1CCC(c2c[nH]c3ccccc23)C1 (stereo not drawn) | 93% (inactive)
CCCCCCCCCCCCCCCCCC1OC[C@@H](COC(=O)O[C@@H](C(=O)O[C@H]2C[C@@]3(O)[C@@H](OC(=O)c4ccccc4)[C@@H]4[C@]5(OC(C)=O)CO[C@@H]5C[C@H](O)[C@@]4(C)C(=O)[C@H](OC(C)=O)C(=C2C)C3(C)C)[C@@H](NC(=O)c2ccccc2)c2ccccc2)O1 (stereo partly drawn) | 38.8% (inactive)
CC1=C([Te]c2ccc(O)cc2)C(=O)c2ccccc2C1=O | -24.2% (active)
O=C1NC(=O)C(=Cc2cn(CCCCCCn3c4ccccc4c(=O)c4ccccc43)c3ccccc23)C(=O)N1 | 94.1% (inactive)
CC(C)OC(=O)[C@H](C)NP(=O)(Oc1ccccc1)C1CCCN(O)C1=O (stereo partly drawn) | 66.5% (inactive)
CCCCCCC(=O)NC1=C(N2CC2)C(=O)C(NC(=O)CCCCCC)=C(N2CC2)C1=O | 20.5% (inactive)
COc1ccc(/C=C\c2cc(OC)c(OC)c(OC)c2)cc1NS(=O)(=O)c1ccc(Cl)cc1 | 62.4% (inactive)
CC[C@H](C)[C@H](NC(=O)[C@H]1CCCCN1C)C(=O)N(C)[C@H](CC(=O)c1nc(C(=O)N[C@@H](Cc2ccccc2)C[C@H](C)C(=O)O)cs1)C(C)C | 57.9% (inactive)
